PrPC surface inh = inhibitors of human cell surface prion protein PrPC | TR-FRET read-out | P04156 | hit rate 0.43% among 370,000 | AID 720596 | inhibition, % at 13.8 µM; in the data active means inhibition above about 24%
CCHF vOTU inh-1 = blocks the CCHF virus ovarian tumor domain protease | inhibition, % at 11.5 µM | hit rate 0.55% among 370,000 | CCHFV vOTU protease, Pep-AMC fluorescence
TcdB inh = inhibitors of Clostridioides difficile toxin B glycohydrolase | P18177 | TcdB glycohydrolase enzymatic assay, plate reader | inhibition, % at 9.99 µM | hit rate 0.24% among 350,000; in the data active means inhibition above about 10%
SSB-PriA inh = blocks PriA binding to SSB C-terminal tail; AlphaScreen SSBct-PriA binding, biotinylated peptide; inhibition, % at 33 µM; hit rate 0.6% among 430,000; in the data active means inhibition mostly above about 37%, no sharp cut-off; inactive means mostly below about 20%
DUSP3 inh = DUSP3 (human) phosphatase inhibition; P51452; recombinant VHR phosphatase, pNPP absorbance; inhibition, % at 13.3 µM; hit rate 0.52% among 290,000; AID 1654; in the data active means inhibition above about 50%
Target sequence (P51452 whole entry, looked up): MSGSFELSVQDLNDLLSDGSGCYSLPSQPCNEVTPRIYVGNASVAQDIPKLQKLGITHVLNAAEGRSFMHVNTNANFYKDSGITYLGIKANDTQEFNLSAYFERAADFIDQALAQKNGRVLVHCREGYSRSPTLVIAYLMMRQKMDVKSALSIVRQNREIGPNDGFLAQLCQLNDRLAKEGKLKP
Vc quorum ag = quorum light induction in luxS cqsA deficient V. cholerae; V. cholerae BH1578 lux reporter, luminescence, 6 h; activation, % at 18.7 µM; hit rate 0.16% among 350,000; AID 588436; in the data active means activation mostly above about 9.7%, no sharp cut-off
CCHF vOTU inh-2 = confirmation of CCHF virus vOTU protease inhibitors; AID 686976; hit rate 17% among 1,900; Recombinant CCHFV vOTU, Pep-AMC fluorescence; inhibition, % at 11.5 µM; shares compounds with CCHF vOTU inh-1
A number is an active result. Sampled rows, rich in hits. Any-hit rate of the full collection: about 1.5%. Unless noted, no stated cut-off is given here; in the data, active means inhibition above about 30%; inactive means the rest.

Screening CCCCOCCCNC(=O)C[C@H]1C[C@@]2(C(=O)OC)C(=C[C@H](C(C)(C)C)O[C@@H]2C)N(Cc2ccc3c(c2)OCO3)C1=O returned PrPC surface inh inactive, CCHF vOTU inh-1 37, TcdB inh inactive and CCHF vOTU inh-2 inactive.
For Cc1ccc(C(N)=NOC(=O)Cc2ccccc2)cc1 the results were SSB-PriA inh inactive.
For Cc1ccc(S(=O)(=O)NC2=C(N3CCN(Cc4ccccc4)CC3)C(=O)c3ccccc3C2=O)cc1 the results were PrPC surface inh inactive, CCHF vOTU inh-1 inactive, TcdB inh inactive, SSB-PriA inh inactive, DUSP3 inh inactive and Vc quorum ag inactive.
For N#Cc1nc(/C=C/c2ccc(F)cc2)oc1N1CCN(C(=O)c2cccs2)CC1 the results were SSB-PriA inh inactive.
For NC1=C(Br)C(=O)c2ncccc2C1=O the results were PrPC surface inh inactive, CCHF vOTU inh-1 107, TcdB inh inactive, SSB-PriA inh inactive, Vc quorum ag inactive and CCHF vOTU inh-2 94.
CN1CCN(S(=O)(=O)c2ccc(N3CCN(c4ccc(O)cc4)CC3)c([N+](=O)[O-])c2)CC1 was read as PrPC surface inh inactive, CCHF vOTU inh-1 inactive, TcdB inh inactive, SSB-PriA inh inactive and Vc quorum ag inactive.
`O=C(O)c1ccccc1NSc1ccccc1[N+](=O)[O-]` gave PrPC surface inh inactive, CCHF vOTU inh-1 inactive, TcdB inh inactive, SSB-PriA inh inactive, DUSP3 inh inactive and Vc quorum ag inactive.
Screening COc1ccc(Nc2ncnc3c2cnn3-c2ccc(C)c(C)c2)c(OC)c1 returned SSB-PriA inh inactive.
For Cc1ccc(C(=O)OCC(=O)Nc2cc(C(C)(C)C)nn2-c2ccccc2)c(O)c1 the results were PrPC surface inh inactive, CCHF vOTU inh-1 33, TcdB inh inactive, SSB-PriA inh inactive, Vc quorum ag inactive and CCHF vOTU inh-2 inactive.
Screening CC1(C)C(=O)NCCN1C(=O)C1CC1 returned SSB-PriA inh inactive.
`CC[C@@H]1N=C(c2ccccc2)c2cc(Br)ccc2NC1=O` gave SSB-PriA inh inactive.
Screening O=C1c2ccccc2C2=Nc3ccccc3SC(c3cccc(F)c3)C12 (centres undefined) returned PrPC surface inh inactive, CCHF vOTU inh-1 inactive, SSB-PriA inh inactive, DUSP3 inh inactive and Vc quorum ag inactive.
For Cc1[nH]ccc(=O)c1OCc1c(Cl)cccc1Cl the results were PrPC surface inh inactive, CCHF vOTU inh-1 inactive, SSB-PriA inh inactive, DUSP3 inh inactive and Vc quorum ag inactive.
Screening CS(=O)(=O)c1ccc(N2CCN(S(=O)(=O)c3cccs3)CC2)c([N+](=O)[O-])c1 returned PrPC surface inh inactive, CCHF vOTU inh-1 35, TcdB inh inactive, SSB-PriA inh inactive, Vc quorum ag inactive and CCHF vOTU inh-2 inactive.
Screening CC(=O)Nc1ccc(S(=O)(=O)NC2=C(N3CCN(c4ccc(F)cc4)CC3)C(=O)c3ccccc3C2=O)cc1 returned PrPC surface inh inactive, CCHF vOTU inh-1 76.9, TcdB inh inactive, SSB-PriA inh inactive, DUSP3 inh inactive, Vc quorum ag inactive and CCHF vOTU inh-2 69.1.
Screening O=C(CCSc1ccccc1)N1CCCC(Cc2nc(-c3ccccc3F)no2)C1 (centres undefined) returned SSB-PriA inh inactive.
Screening COc1cc(N)c2ncccc2c1Cl returned PrPC surface inh inactive, CCHF vOTU inh-1 97, TcdB inh inactive, SSB-PriA inh inactive, Vc quorum ag inactive and CCHF vOTU inh-2 inactive.
CC1=C(C(=O)Nc2ccc([N+](=O)[O-])cc2)C(c2cccc(C(F)(F)F)c2)NC(=S)N1c1ccccc1 (centres undefined) was read as PrPC surface inh inactive, CCHF vOTU inh-1 31, SSB-PriA inh inactive, DUSP3 inh inactive, Vc quorum ag inactive and CCHF vOTU inh-2 inactive.
COc1ncccc1C(=O)N1CCC(Cn2nc(C)cc2C)CC1 was read as SSB-PriA inh inactive.
`CCc1ccc([C@@H]2CC(=O)[C@@H]3CN(S(=O)(=O)c4ccc(Cl)cc4)[C@H](c4ccc(C)cc4)C[C@@H]3N2S(=O)(=O)c2ccc(C)cc2)cc1` gave PrPC surface inh inactive, CCHF vOTU inh-1 35, TcdB inh inactive and CCHF vOTU inh-2 inactive.
`O=C(NC=NOCc1ccc(Cl)cc1Cl)NOCc1ncc(C(F)(F)F)cc1Cl` gave SSB-PriA inh inactive.
For C[C@H]1CCC(=O)N([C@H](COc2ccccc2)Cc2ccccc2)CC1 the results were PrPC surface inh inactive, CCHF vOTU inh-1 30.8, TcdB inh inactive, SSB-PriA inh inactive, DUSP3 inh inactive, Vc quorum ag inactive and CCHF vOTU inh-2 inactive.
`Cc1ccc(N2C(=O)[C@@H]3[C@H](C2=O)C2c4ccccc4C=CN2[C@@H]3C(=O)c2ccco2)cc1` (some centres undefined) gave PrPC surface inh inactive, CCHF vOTU inh-1 78, SSB-PriA inh inactive, DUSP3 inh inactive, Vc quorum ag inactive and CCHF vOTU inh-2 101.
Screening CCN(CC)C(=O)c1cccc(-c2csc(C(O)c3ccc(F)c(F)c3)n2)c1 (centres undefined) returned PrPC surface inh inactive, CCHF vOTU inh-1 30, TcdB inh inactive, Vc quorum ag inactive and CCHF vOTU inh-2 inactive.
For COC(=O)CCC(=O)OC1(C)C(=O)C2=CN(C(CO)CO)C(c3ccc(OC)cc3)=CC2=C(Br)C1=O (centres undefined) the results were PrPC surface inh inactive, CCHF vOTU inh-1 31, TcdB inh inactive, DUSP3 inh inactive and CCHF vOTU inh-2 inactive.
For CC(C)CS(=O)(=O)C1=NN2C(=N)/C(=C\c3ccc(OC(=O)c4ccco4)cc3)C(=O)N=C2S1 the results were PrPC surface inh inactive, CCHF vOTU inh-1 37, TcdB inh inactive, SSB-PriA inh inactive, DUSP3 inh inactive, Vc quorum ag inactive and CCHF vOTU inh-2 inactive.
For N#CCC(=O)Nc1ccc(C(=O)OCC(=O)C23CC4CC(CC(C4)C2)C3)cc1 the results were PrPC surface inh inactive, CCHF vOTU inh-1 inactive, TcdB inh inactive, SSB-PriA inh inactive and Vc quorum ag inactive.
Screening CC1=C(C(=O)N(C(C)C)C(C)C)CC(CC(=O)NCCCCc2ccccc2)C(=O)N1Cc1ccc(C(C)(C)C)cc1 (centres undefined) returned PrPC surface inh inactive, CCHF vOTU inh-1 34.8, TcdB inh inactive and CCHF vOTU inh-2 inactive.
For COc1cc(-c2ccc(Nc3ccccc3C(=O)O)c(OC)c2)ccc1Nc1ccccc1C(=O)O the results were PrPC surface inh inactive, CCHF vOTU inh-1 51, TcdB inh inactive, SSB-PriA inh inactive, DUSP3 inh inactive, Vc quorum ag inactive and CCHF vOTU inh-2 39.
Screening Nc1[nH][nH]c(=O)c1N=Nc1cccc(Cl)c1 returned PrPC surface inh inactive, CCHF vOTU inh-1 31.7, TcdB inh inactive, SSB-PriA inh inactive, DUSP3 inh inactive, Vc quorum ag inactive and CCHF vOTU inh-2 inactive.
For COC(=O)c1c(NC(=O)c2ccco2)sc(C(=O)N(C)C)c1C the results were PrPC surface inh inactive, CCHF vOTU inh-1 32, SSB-PriA inh inactive, DUSP3 inh inactive, Vc quorum ag inactive and CCHF vOTU inh-2 inactive.
C[C@H]1CN([C@@H](C)CO)C(=O)c2c(c3ccccc3n2C)-c2ccccc2CO[C@H]1CN(C)S(C)(=O)=O was read as TcdB inh inactive.
CCOC(=O)C1=CCC(c2cc3ccc(OC)cc3n2C(=O)OC(C)(C)C)NC1 (centres undefined) was read as PrPC surface inh inactive, CCHF vOTU inh-1 34, TcdB inh inactive and CCHF vOTU inh-2 inactive.

Compound activity as filed in PubChem BioAssay.
